What all share (assay): peptide microarray binding signal (635 nm), min-max normalized on array (fraction of array maximum); higher = stronger binding
Settings in all cases: peptide region: H3 112-124

The target in test [1] is T1, HaloTag-ATRX ADD domain (163-292).
T1 chain: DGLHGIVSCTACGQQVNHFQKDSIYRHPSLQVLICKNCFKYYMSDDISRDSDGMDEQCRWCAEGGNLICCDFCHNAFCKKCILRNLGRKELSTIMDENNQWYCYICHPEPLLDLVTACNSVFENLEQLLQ
In a few lines:
(§1)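 Arrays carried histone 13-mer peptide–cellulose conjugates printed in triplicate on nitrocellulose alongside a Cy3 tracer. After overnight blocking at 4°C, they were incubated for 1 h at 4°C with biotin-labelled HaloTag reader fusions (10 nM to 1 μM) plus streptavidin-Alexa Fluor 647, or with rabbit histone antibodies (1:10,000 to 1:2,000) plus anti-rabbit Alexa 647. Scanning on an Axon GenePix 4000B used 635 nm for signal and 532 nm for misprints. The binding signal reported is each triplicate's mean spot intensity after per-library min-max scaling.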

In test [2] the target is HaloTag-ING2 PHD (mouse Ing2 200-280). In short, it runs like this: as §1
The target in test [3] is anti-H3K4me3 antibody ab8580. In a few lines: as §1
The target in test [4] is anti-H3K9me3 antibody ab8898. In a few lines:
as §1

Setting [5] is: peptide modifications: H3K115me2 H3R116me2a, binder concentration: 1:2,000 dilution.
Where [6] appears, read: peptide modifications: H3K115me2 H3R116me2a, binder concentration: 1:10,000 dilution.
[7] abbreviates: peptide modifications: H3K115me1 H3K122me2, binder concentration: 1:2,000 dilution.
Setting [8] is: peptide modifications: H3K115me1 H3K122me2, binder concentration: 1:10,000 dilution.
The mark [9] stands for this setting: peptide modifications: H3K115me2 H3K122ac, binder concentration: 1:2,000 dilution.
The mark [10] stands for this setting: peptide modifications: H3K115me2 H3K122ac, binder concentration: 1:10,000 dilution.
The mark [11] stands for this setting: peptide modifications: H3K115ac H3R116me2a, binder concentration: 1:2,000 dilution.
Where [12] appears, read: peptide modifications: H3K115ac H3R116me2a, binder concentration: 1:10,000 dilution.
[13] abbreviates: peptide modifications: H3K115me1 H3K122me1, binder concentration: 1:2,000 dilution.
Where [14] appears, read: peptide modifications: H3K115me1 H3K122me1, binder concentration: 1:10,000 dilution.

± gives the standard deviation.

Turning to IHAKRVTIMPKDI [H3 112-124 I H A Kme2 Rme2a V T I M P K D I], the “peptide microarray binding signal” value came out at 0.00392 ± 0.00012 in test [1] (peptide modifications: H3K115me2 H3R116me2a, binder concentration: 50 nM); 0.0121 ± 0.00062 in test [1] (peptide modifications: H3K115me2 H3R116me2a, binder concentration: 500 nM); 0.013 ± 0.0011 in test [2] (peptide modifications: H3K115me2 H3R116me2a, binder concentration: 10 nM); 0.015 ± 0.0041 in test [2] (peptide modifications: H3K115me2 H3R116me2a, binder concentration: 100 nM); 0.00655 ± 0.00081 in test [3] (setting [5]); 0.00291 ± 6.6e-05 in test [3] (setting [6]). Also, the figures for the “peptide microarray binding signal” value in test [4] (setting [5]) and in test [4] (setting [6]) were 0.00612 ± 0.00057 and 0.00346 ± 0.00033, respectively.
As for IHAKRVTIMPKDI [H3 112-124 I H A Kme R V T I M P Kme2 D I], the “peptide microarray binding signal” value in test [1] (peptide modifications: H3K115me1 H3K122me2, binder concentration: 50 nM) amounted to 0.00423 ± 4.3e-05; in test [1] (peptide modifications: H3K115me1 H3K122me2, binder concentration: 500 nM), 0.00881 ± 0.00019; in test [2] (peptide modifications: H3K115me1 H3K122me2, binder concentration: 10 nM), 0.0148 ± 0.0012; in test [2] (peptide modifications: H3K115me1 H3K122me2, binder concentration: 100 nM) it was 0.0263 ± 0.0033; in test [3] (setting [7]), 0.0016 ± 6.6e-05; in test [3] (setting [8]) it was 0.001826 ± 1.7e-05. Also, the results for the “peptide microarray binding signal” value in test [4] (setting [7]) and in test [4] (setting [8]) were 0.00125 ± 6.5e-05 and 0.00133 ± 2.3e-05, respectively.
As to IHAKRVTIMPKDI [H3 112-124 I H A Kme2 R V T I M P Kac D I], the “peptide microarray binding signal” value in test [1] (peptide modifications: H3K115me2 H3K122ac, binder concentration: 50 nM) was 0.00357 ± 5.2e-05; in test [1] (peptide modifications: H3K115me2 H3K122ac, binder concentration: 500 nM) it was 0.006 ± 0.00044; in test [2] (peptide modifications: H3K115me2 H3K122ac, binder concentration: 10 nM), 0.0178 ± 0.0029; in test [2] (peptide modifications: H3K115me2 H3K122ac, binder concentration: 100 nM), 0.0235 ± 0.0049; in test [3] (setting [9]) it was 0.00145 ± 0.00019; in test [3] (setting [10]) it was 0.00188 ± 0.00012. In addition, the “peptide microarray binding signal” value is 0.00186 ± 0.00037 in test [4] (setting [9]) and 0.00277 ± 0.00067 in test [4] (setting [10]).
Consider IHAKRVTIMPKDI [H3 112-124 I H A Kac Rme2a V T I M P K D I], for which the “peptide microarray binding signal” value worked out at 0.00787 ± 0.00018 in test [1] (peptide modifications: H3K115ac H3R116me2a, binder concentration: 50 nM); 0.0159 ± 0.00051 in test [1] (peptide modifications: H3K115ac H3R116me2a, binder concentration: 500 nM); 0.0239 ± 0.00027 in test [2] (peptide modifications: H3K115ac H3R116me2a, binder concentration: 10 nM); 0.0365 ± 0.0046 in test [2] (peptide modifications: H3K115ac H3R116me2a, binder concentration: 100 nM); 0.00423 ± 0.00017 in test [3] (setting [11]); 0.00394 ± 0.00014 in test [3] (setting [12]). Besides, the entries for the “peptide microarray binding signal” value in test [4] (setting [11]) and in test [4] (setting [12]) were 0.00278 ± 0.00019 and 0.00306 ± 0.0002, respectively.
As to IHAKRVTIMPKDI [H3 112-124 I H A Kme R V T I M P Kme D I], the “peptide microarray binding signal” value in test [1] (peptide modifications: H3K115me1 H3K122me1, binder concentration: 50 nM) was 0.00511 ± 9.8e-05; in test [1] (peptide modifications: H3K115me1 H3K122me1, binder concentration: 500 nM) it was 0.0109 ± 9.7e-05; in test [2] (peptide modifications: H3K115me1 H3K122me1, binder concentration: 10 nM), 0.0179 ± 0.0021; in test [2] (peptide modifications: H3K115me1 H3K122me1, binder concentration: 100 nM) it was 0.0298 ± 0.0035; in test [3] (setting [13]), 0.00187 ± 0.00022; in test [3] (setting [14]), 0.00234 ± 0.00015. Besides, the “peptide microarray binding signal” value in test [4] (setting [13]) came to 0.00121 ± 5.5e-05; in test [4] (setting [14]), 0.00115.

(Values after the supplement of paper PMC4022240.)
